The source made the active and inactive calls. The calls were made as follows: active = hit-call score of the fitted dose curve at least 0.9, where 1 is the maximum; inactive = score below 0.9.
These compounds were tested on Insulin-like growth factor-binding protein 1 (IGFBP1), IGFBP1 (gene 3484) (assay: LTEA_HepaRG_IGFBP1: Life Technologies and Expression Analysis (LTEA) Assay for Insulin-like growth factor-binding protein 1 (IGFBP1) using HepaRG (AID 2283508)). Conditions: mRNA level, 48 h; actives raise or lower the signal.
Description: LTEA_HepaRG is a cell based, multiplexed-readout assay that uses HepaRG, a human liver cell line, with measurements taken at 48 hours after chemical dosing on a 96-well plate.LTEA_HepaRG_IGFBP1 is one of 102 assay component(s) measured in the LTEA HepaRG cell culture assay. It is a marker of Cell proliferation, survival, death.Data from the assay component LTEA_HepaRG_IGFBP1 was analyzed into 1 endpoint. This assay endpoint, LTEA_HepaRG_IGFBP1, was analyzed with bidirectional fitting relative to DMSO as the negative control and baseline of activity. Using a type of inducible reporter, measures of mRNA induction for gain or loss-of-signal activity can be used to understand regulation of transcription factor activity. To generalize the intended target to other relatable targets, this assay endpoint is annotated to the transporter intended target family, where the subfamily is hormone carrier protein.
A total of 1060 chemcials from the ToxCast library were tested in eight-point concentration-response experiments. Cell culture and cytotoxicity assays were conducted at Thermo Fisher Scientific's Custom Services facility (Madison, WI). A single lot of human HepaRG cells (Thermo Fisher Scientific, Frederick, MD) was used for the cell culture experiments. 96-well format collagen type I coated plates of human HepaRG cells were prepared using established methods. Briefly, cryopreserved HepaRG cells were thawed, plated at a density of approximately 100,000 cells/well in HepaRG Thaw, Plate, and General Purpose media (HPRG770, Thermo Fisher Scientific), and incubated for 48 hours. 0.5% DMSO was selected as vehicle control to balance the requisite need of DMSO in HepaRG cultures to maintain differentiation (for example, baseline metabolism, proportions of hepatocytes vs. cholangiocytes), while enabling further hepatic receptor pathway activation (for example, PXR and CAR) in response to chemical exposure. 48 hours after plating, the culture medium was replaced with HepaRG Serum-Free Incudtion Media. Cells were exposed to each test chemical in duplicate and maintained in CO2 incubators for another 48 hours. Chemical plates were thawed to room temperature and 200x concentrations of treatment groups were prepared. 8-point conentration-reponse curves were made with the highest exposure at 100 uM, followed by half-log dilutions, all in 0.5% DMSO. Each test plate contained variouse controls, induction positive controls (1mM phenobarbital), cytotoxicity positive controls ([…] aflatoxin B1), vehicle controls (0.5% DMSO), and total lysis controls (0.5% DMSO). Cell morphology images were taken using an Essen IncuCyte FLR automated microscope, with six 96-well plates imaged in about 24 minutes. Images were captured and exported and JPEG files. Spent culture media was transfered to black-well plates for the LDH assay, and remaining media was sorted at -80 C for later use. Cells were treated with RLT buffer and frozen until shipped for gene expression analysis. Total RNA was isolated from the cell suspension in 75 uL of Buffer RLT (Qiagen, Germantown, MD 20874) by Quintiles/Expression Analysis (Durham, NC) using a custom isolation procedure. Total RNA from each plate well was transferred to a preamplification plate. Fluidigm's 96.96 Dynamic ArrayTM (Fluidigm, Amsterdam, the Netherlands) technology was used for gene expression analyses by quantitative reverse transcription polymerase chain reaction (qRT-PCR, performed by Quintiles/Expression Analysis, Durham, NC)89. Standard TaqManTM Assays (Applied Biosystems/ThermoFisher Scientific, Foster City, CA) were used to assess the expression of 93 genes selected based on their selectivity and sensitivity to important hepatic receptors known to be modulated by environmental chemicals; importance in human hepatocyte functionality; and hepatotoxicity. […]

Compound	outcome	AC50
CCCCC(CC)C(=O)O (stereo unspecified)	inactive	
O=C(c1ccccc1)c1ccccc1	inactive	
CN(Cc1cnc2nc(N)nc(N)c2n1)c1ccc(C(=O)N[C@@H](CCC(=O)O)C(=O)O)cc1	inactive	
O=C(CCCN1CCC(O)(c2ccc(Cl)cc2)CC1)c1ccc(F)cc1		71.1 µM (active)
CS(=O)(=O)c1ccc([C@@H](CC2CCCC2)C(=O)Nc2cnccn2)cc1Cl		75.2 µM (active)
Cc1[nH]nc2c1N=C(c1ccccc1Cl)c1cc([N+](=O)[O-])ccc1N2		79.6 µM (active)
CCC(C)c1ccccc1O (stereo unspecified)	inactive	
CC(=O)Nc1ccc(O)cc1	inactive	
CCCCCCCCCCCCCCC	inactive	
OCC(CO)(CBr)CBr	inactive	
CCCCc1oc2ccccc2c1C(=O)c1cc(I)c(OCCN(CC)CC)c(I)c1		54 µM (active)
CCCCC=O	inactive	
O=C1NS(=O)(=O)c2ccccc21	inactive	
N=C(N)c1ccc(OCCCCCOc2ccc(C(=N)N)cc2)cc1		3.52 µM (active)
CN(C)CCOC(c1ccccc1)c1ccccc1	inactive	
CCCCCCCCCCCCOS(=O)(=O)O		79.1 µM (active)
